From PubChem BioAssay
BAZ2B inh: inhibitors of human BAZ2B bromodomain. Q9UIF8. AlphaScreen BAZ2B-H3K14Ac peptide displacement. Potency, µM (doses to about 114 µM), inactives show top-dose activity change, negative = inhibition, usual class: inhibitors. hit rate 4.4% among 360,000. AID 504333; further: potency means the concentration at half of the fitted maximal effect; on the % scale 0 is the no-effect control and ±100 the full control effect; nearly all actives have a fitted effect of over 60% in size
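Multi-concentration screen (max 110 uM) measuring displacement of acetylated histone H3 peptide from BAZ2B by AlphaScreen, using 50 nM protein, 50 nM peptide and 10 ug/mL streptavidin donor plus Ni-chelate acceptor beads.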
Sfp PPTase inh: blocks B. subtilis Sfp PPTase activity; Biochemical Sfp PPTase activity, qHTS; Q9F4F7; hit rate 3.5% among 310,000; Potency, µM, for inactives: largest response in the series, negative = inhibition, usual class: inhibitors;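 further: the enzyme is Sfp with the accession as filed and its product quenches rhodamine fluorescence; potency means the concentration at half of the fitted maximal effect; 0% = enzyme reaction without inhibitor and -100% = no enzyme wells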
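After 15 min at room temperature with compound, 15 nM Sfp received 5 uM rhodamine-CoA plus 12.5 uM BHQ-2-ybbR (50 mM Hepes pH 7.6, 10 mM MgCl2). Rate came from the fluorescence difference over 30 min, ex 525/em 598 nm.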
12-LOX inh: blocks human arachidonate 12S-lipoxygenase; hit rate 1.1% among 580,000; P18054; purified 12hLO, xylenol orange hydroperoxide absorbance; Potency, µM (top dose mostly 108 µM), for the others: at the top dose activity change, negative = inhibition, most hits filed as inhibitors; further: potency means the concentration at half of the fitted maximal effect; on the % scale 0 is the no-effect control and ±100 the full control effect
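Purified human 12hLO (150 nM final) in 25 mM Hepes, 0.01% Triton X-100, pH 7.0 was preincubated 15 min at room temperature with compound. Then 40 uM arachidonic acid was added, 30 min. Hydroperoxide was read by Fe-XO absorbance ratio 573/405 nm.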
HP1b binding inh: blocks HP1-beta chromodomain binding to methylated histone tails; P83916; AlphaScreen HP1-beta / biotin-H3K9me3 peptide binding; Potency, µM (doses to about 114 µM), for the others: top-dose activity change, negative = inhibition, actives largely listed as inhibitors; hit rate 0.56% among 390,000; AID 540317; further: potency means the concentration at half of the fitted maximal effect; nearly all actives have a fitted effect of over 70% in size
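HP1-beta protein (50 nM final) preincubated 30 min at room temperature with biotinylated H3(1-18)K9me3 peptide (50 nM) in PBS pH 7.4, 0.01% Tween-20, then compound added for 30 min. AlphaScreen streptavidin donor/nickel chelate acceptor beads (10 ug/mL final), 30 min dark, luminescence read.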
G9a inh-1: G9a (human) methyltransferase inhibition; hit rate 8.8% among 350,000; Q96KQ7; G9a H3K9 monomethylation, AlphaScreen, 2 h; Potency, µM (titrated, usually from 102 µM), without a hit: at the top dose activity, negative = inhibition, most hits filed as inhibitors; further: potency means the concentration at half of the fitted maximal effect; on the % scale 0 is the no-effect control and ±100 the full control effect; nearly all actives have a fitted effect of over 75% in size
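Step 1: enzyme (final 20 nM) with compound, 15 min RT. Step 2: substrate peptide 500 nM and SAM 20 uM, 2 h RT. Step 3: anti-H3K9me1 antibody and AlphaScreen beads, 10 min, then plate read.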
JMJD2A Tudor: JMJD2A Tudor domain (human) inhibition | hit rate 4.4% among 390,000 | AlphaScreen JMJD2A-Tudor / H3K4me3 peptide binding | Potency, µM (series often up to 114 µM), for inactives: at the top dose activity change, negative = inhibition, hits mostly inhibitors | O75164 | AID 504339; further: potency means the concentration at half of the fitted maximal effect; on the % scale 0 is the no-effect control and ±100 the full control effect; nearly all actives have a fitted effect of over 50% in size
Sfp PPTase conf: Sfp phosphopantetheinyl transferase inhibition, confirmation. shares compounds with Sfp PPTase inh. Sfp PPTase enzymatic assay, qHTS titration. Potency, µM (titrated, usually from 114 µM), for inactives: at the highest dose activity change, negative = inhibition, usual class: inhibitors. hit rate 79% among 380;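 further: potency means the concentration at half of the fitted maximal effect; plate controls were uninhibited Sfp reaction for no effect and no enzyme control for full effect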
Sfp PPTase gel: Blocks Sfp PPTase activity, gel read-out | shares compounds with Sfp PPTase inh | purified Sfp, gel-based phosphopantetheinylation read-out | Potency, µM, hits mostly inhibitors | hit rate 20% among 210;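 active means potency below 100 µM; inconclusive means dose-dependent response but potency above 100 µM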;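 further: band intensities scaled against SCH202676 control wells before curve fitting; potency is an IC50 for inhibitors of Sfp transfer activity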
ME-1 growth: inhibitors of ME-1 leukemia cell proliferation, CBFb-RUNX1 project; Potency, µM (titrated, usually from 56.1 µM), for inactives: at the highest dose activity change, negative = inhibition, most hits filed as inhibitors; ME-1 cell proliferation, ATP luminescence, 48 h; hit rate 20% among 140; shares compounds with BAZ2B inh; AID 504370
G9a inh-2: inhibits human G9a histone lysine methyltransferase, hit confirmation; shares compounds with JMJD2A Tudor; Potency, µM, usual class: inhibitors; hit rate 89% among 370; G9a H3K9 monomethylation, AlphaScreen, 2 h; further: potency means the concentration at half of the fitted maximal effect; nearly all actives have a fitted effect of over 65% in size
The depositor's hits bear a star; i = inactive; u = inconclusive; x = no result given; ! = repeats disagree; [ ] = another dose, or the depositor's remark. In the library only some 8.7% were active in any assay of this set; here they are far more common. Unless noted, the call rests on the fitted dose curve; in most records, active means well fitted curve in the direction sought with a large enough effect; inconclusive means small, poorly fitted or top-dose-only effect, or another doubt; inactive means no such curve, though single readings can be large; an effect the other way counts as inactive or inconclusive.

SMILES	BAZ2B inh	Sfp PPTase inh	12-LOX inh	HP1b binding inh	G9a inh-1	JMJD2A Tudor	Sfp PPTase conf	Sfp PPTase gel	others
Cc1cc2nc(/C(C#N)=C/c3ccc(F)c(Br)c3)[nH]c2cc1C	x	x	7%	x	x	x	x	x
CC(C)CNC(=O)c1cc2cn(C3CC3)cc2s1	x	x	13%	x	x	x	x	x
COc1cccc(-n2nc(C(N)=O)c(O)cc2=O)c1	-32%	13%	u	29%	-50%	-11%	x	x
Cc1ccc2c(c1)nc1n2[C@@H](CNCc2ccncc2F)COC1	x	x	24%[176 µM]	x	x	x	x	x
CCOC(=O)c1c(N)sc2c1CCN(Cc1ccccc1)C2	x	10µM*	42%	x	10µM*	x	21µM*	x
COc1ccc(Br)cc1CNc1ccc(O)cc1	40µM*	20µM*	u	u	u	u	u	u	G9a inh-2=3.2*
N#C/C(=C/c1ccc(N2CCCCCC2)o1)c1cccc(F)c1	u	0.56µM*	u	u	u	40µM*	21µM*	u
CN(c1cc(=O)c2ccnc(NCc3ccc4c(c3)OCO4)c2o1)C1CCOCC1	x	x	-2%[176 µM]	x	x	x	x	x
O=C(CC(Nc1ccccc1)C(=O)O)c1ccccc1 (stereo not drawn)	-31%	16µM*	111%	38%	u	-15%	42µM*	i
O=C(N/N=C/C1CC2CCC1C2)c1ccccc1[N+](=O)[O-] (stereo not drawn)	x	x	12%	x	x	x	x	x
Cc1ccc(-c2cnc(-c3ccncc3)o2)cc1	1%	56µM*	-15%	38%	u	-9%[57.1 µM]	3%	i
O=C(OCc1ccccc1)c1cccnc1	x	32µM*	11%	x	1.4µM*	x	37µM*	u	G9a inh-2=2.6*
CCCOc1ccc(C2C(C(=O)c3ccco3)=C(O)C(=O)N2CCCn2ccnc2)cc1 (stereo not drawn)	-8%	9%	3%	28%	u	-13%	x	x
c1ccc2c(NC(C3CC3)C3CC3)nc(-c3ccncc3)nc2c1	x	x	11%	x	x	x	x	x
COc1cccc(NC(=O)CSC2=C(C#N)C(c3ccco3)C3=C(CCCC3=O)N2)c1 (stereo not drawn)	u	7.9µM*	-14%	4%	u	-30%	47µM*	i
CCCCCCc1ccc(C(=O)NNC(=O)c2ccccc2Cl)cc1	x	x	18%	x	x	x	x	x
Cc1nc(-c2ccc(S(=O)(=O)Nc3ccc(F)cc3C)cc2)co1	x	x	-16%	x	x	x	x	x
O=C(N/N=C/c1cccc(OCc2ccccc2)c1)c1cccs1	6%	-19%	-6%	25%	4%	18%	x	x
Cc1ccnc(NC(=S)N2CCN(c3cccc(C(F)(F)F)c3)CC2)c1	20µM*	2.5µM*	22µM*	-13%[57 µM]	1µM*	1µM*	15µM*	x	G9a inh-2=0.28*
c1ccc(CSc2nnc(-c3ccco3)n2Cc2ccco2)cc1	u	4µM*	-19%	-1%	50µM*	-32%	33µM*	x
Cc1ccc(S(C)(=O)=O)cc1C(=O)Nc1ccc(N2CCOCC2)cc1	x	x	7%	x	x	x	x	x
c1csc(CNCc2ccncc2)c1	-19%	0%	u	43%	-64%	-6%	x	x
O=C(NCc1ccco1)c1csc2c1CCCCC2	-30%	9%	1%	2%	-9%[12.7 µM]	-18%	u	i
CCCN(Cc1ccc(OCC)c(OCC)c1)C(=O)c1cc2ccccc2oc1=O	x	x	5%	x	x	x	x	x
CC(C)C(c1nnnn1Cc1ccc(F)cc1)N1CCN(c2ccc(O)cc2)CC1 (stereo not drawn)	-33%	16µM*	u	71µM*	13µM*	40µM*	47µM*	x
SMILES	BAZ2B inh	Sfp PPTase inh	12-LOX inh	HP1b binding inh	G9a inh-1	JMJD2A Tudor	Sfp PPTase conf	Sfp PPTase gel	others
COc1ccccc1CNc1ccc(N2CCCCC2)cc1	13µM*	18µM*	x	32µM*	u	32µM*	47µM*	i	G9a inh-2=1.1*
CC(C)(C)Cc1nnc(NC(=O)CSc2ccccc2)s1	u	14µM*	18µM*	u	4.5µM*	56µM*	7.4µM*	x
Cc1cc2ccccc2n1CCNC(=O)c1ccc(Br)o1	u	13µM*	u	u	35µM*	u	24µM*	x
O=C(Nc1nnc(COc2ccc(Cl)cc2)s1)c1cccs1	5%	14µM*	11%	u	u	-23%[11.4 µM]	24µM*	x
O=Cc1ccc(-c2ccc(C(=O)O)cc2)o1	-15%	-14%	-18%	-12%	x	-16%	x	x
Cc1ccc(Cn2c(=S)[nH]c3ccc(N4CCOCC4)cc3c2=O)o1	u	2.5µM*	-29%	u	u	22µM*	2.6µM*	x
O=C(c1cccc(F)c1F)N1CCOc2ccc(CN3CCN(c4ccccn4)CC3)cc2C1	x	x	0%	x	x	x	x	x
COCCN1Cc2[nH]nc(-c3ccccc3)c2CC1=O	x	x	-5%[176 µM]	x	x	x	x	x
O=C(c1ccccc1)N1CCN(c2ccccc2)CC1	x	x	-7%	11%[57 µM]	x	-6%	x	x
CC/C(=C(\c1ccccc1)c1ccc(OCCN(C)C)cc1)c1ccccc1	35µM*	50µM*!	u	u	19µM*!	45µM*	47µM*	i	ME-1 growth=24µM*
CCc1cc(C(=O)N/N=C/c2ccncc2)cs1	x	x	13%	x	x	x	x	x
Cc1ccc(NC(=S)N2CCC(c3ccc(C)cc3)C2)cc1 (stereo not drawn)	1%	32µM*	u	-21%	10µM*	-25%	37µM*	u
Cc1ccc(NC(=S)NC(=O)c2sc3ccccc3c2Cl)c(C(=O)O)c1	50µM*	16µM*	x	x	45µM*	x	53µM*	x
NC(CO)C(=O)NNCc1ccc(O)c(O)c1O (stereo not drawn)	4.5µM*	6.3µM*!	44%	u	1.4µM*	10µM*	11µM*	x
N#C/C(=C/c1ccc(N2CCOCC2)o1)c1ccc(Br)cc1	45µM*	2.8µM*	5.6µM*	u	7.9µM*	56µM*	12µM*	6.2µM*
